Several values for one entry are separate records, joined by “and”; a condition that tells them apart may be missing. Equal values may be shown once. Results filed as inconclusive are left out. Activity calls are given as the source filed them. Unless noted, the call rests on the fitted dose curve.
System: not listed separately
Assay: qHTS assay to identify small molecule antagonists of the estrogen receptor beta (ER-beta) signaling pathway - cell viability counter screen (AID 1259382; active means well fitted cell-killing curve with a large enough effect in the repeat runs; further: nearly all actives have a fitted effect of over 55% in size; further: potency means the concentration at half of the fitted maximal effect;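 on activity change, negative = cytotoxicity: HEK293T cells carrying ER-beta-UAS-bla reporter stimulated with estradiol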)
Settings: ER-beta-UAS-bla HEK293T viability, CellTiter-Glo luminescence, 16 h; series mostly up to 92.4 µM; activity change, negative = cytotoxicity: at the top concentration
Method in brief: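 Luminescent ATP read-out (CellTiter-Glo, 30 min, RT) taken in the same wells as the bla reporter assay. HEK293T ER-beta-UAS-bla cells in 2% charcoal-stripped FBS were exposed to compounds with 1nM E2 for 16 hr at 37C.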
On the % scale 0 is the no-effect control and ±100 the full control effect.

| SMILES | activity change, negative = cytotoxicity | Potency |
| --- | --- | --- |
| COc1cccc(O)c1 | 9.34% (inactive) | – |
| CCCCNc1c(C(=O)OCC)c(C)nc2c1cnn2CC | -0.442% [at 42.5 µM] (inactive) | – |
| O=S(=O)(O)CCCN1CCOCC1 | 7.98% (inactive) | – |
| CCCCCCCCCCCCCc1ccccc1 | 8.72% [at 42.5 µM] (inactive) | – |
| CC1=CCC(=O)O1 | 0% (inactive) | – |
| CCC(=O)CC(C)CC (stereo not given) | 9.77% [at 0.349 µM] (inactive) | – |
| Cc1ccc2ccc3cccc4ccc1c2c34 | -22.7% (inactive) | – |
| O=S(O)O | 4.33% [at 19 µM] (inactive) | – |
| O=C=NCc1cccc(CN=C=O)c1 | 13% [at 19 µM] (inactive) | – |
| CCN(CC)CCSC(=O)C(c1ccccc1)c1ccccc1 | -20.4% [at 42.5 µM] (inactive) | – |
| CC(=O)c1ccccc1N | 5.62% (inactive) | – |
| C=CC(=C)CC/C=C(\C)CCC=C(C)C | -3.14% [at 19 µM] (inactive) | – |
| OCCC(O)CO (stereo not given) | 2.46% (inactive) | – |
| Cc1cc(C)c(C=O)c(C)c1 | 6.08% (inactive) | – |
| CCCCCCCC(C)=O | 0.883% (inactive) | – |
| C/C=C/C(=O)Oc1c(CCCCCC(C)C)cc([N+](=O)[O-])cc1[N+](=O)[O-] | – | 48.6 µM (active) |
| CCc1cccc(CC)c1N(COC)C(=O)CS(=O)(=O)O | 14% (inactive) | – |

| SMILES | activity change, negative = cytotoxicity | Potency |
| --- | --- | --- |
| C/C=C/C(=O)C1=C(C)CCCC1(C)C | 10.5% (inactive) | – |
| CCN(CC)c1cccc(C)c1 | -2.8% (inactive) | – |
| CC(C)=C1CC[C@@H](C)CC1=O | -1.38% (inactive) | – |
| CN(Cc1cc(Br)cc(Br)c1N)C1CCCCC1 | -17.2% [at 42.5 µM] (inactive) | – |
| C(=C/c1ccccc1)/c1ccccc1 | 0.119% (inactive) | – |
| CCCCCCCC/C=C\CCCCCCCC(=O)N(C)CC(=O)O | – | 61.1 µM (active) |
| CC=O | – | 57 µM (active) |
| CCCCCCCCCCCCCC[n+]1ccccc1 | – | 61.1 µM (active) |
| Cc1cc(=O)[nH]c(=O)[nH]1 | 1.74% (inactive) | – |
| CCCCCCCC/C=C\CCCCCCCC(=O)OCCOC(=O)CCCCCCC/C=C\CCCCCCCC | -14.1% (inactive) | – |
| CSc1ccc2c(c1)N(CCC1CCCCN1C)c1ccccc1S2 (stereo not given) | – | 15.3 µM (active) and 13.3 µM (active) |
| Cn1cnc2ncnc(N)c21 | 0.407% [at 42.5 µM] (inactive) | – |
| COc1ccc(C#N)cc1 | 0% (inactive) | – |
| CCc1cccc(C)c1 | 2.31% (inactive) | – |
| CC(C)=CC1CC(C)CCO1 (stereo not given) | 0.672% (inactive) | – |
| CCCCCCCCCCCCCOP(=O)(O)O | -18.6% (inactive) | – |
| O=C1OC(=O)c2ccc3c4c(ccc1c24)C(=O)OC3=O | 1.8% (inactive) | – |

Target: Estrogen receptor (Homo sapiens) (UniProt P03372)
Assay: qHTS assay to identify small molecule agonists of the estrogen receptor alpha (ER-alpha) signaling pathway in the presence of an antagonist (AID 1259383); further: top concentration of the series differs between compounds; nearly all actives have a fitted effect of over 15% in size
Settings: VM7Luc4E2 cells, ERE-luciferase, +ICI-182,780, 22 h; series mostly up to 92.4 µM; activation: at the top concentration
Method in brief: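 Luciferase luminescence (ONE-Glo, 30min at room temperature) measured in VM7Luc4E2 cells after 22hr compound exposure at 15 concentrations, with 10.0nM ICI-182,780 final present; cells express endogenous ER-alpha and carry four EREs upstream of luciferase.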

Estrogen receptor (Homo sapiens), sequence (P03372 whole entry, looked up): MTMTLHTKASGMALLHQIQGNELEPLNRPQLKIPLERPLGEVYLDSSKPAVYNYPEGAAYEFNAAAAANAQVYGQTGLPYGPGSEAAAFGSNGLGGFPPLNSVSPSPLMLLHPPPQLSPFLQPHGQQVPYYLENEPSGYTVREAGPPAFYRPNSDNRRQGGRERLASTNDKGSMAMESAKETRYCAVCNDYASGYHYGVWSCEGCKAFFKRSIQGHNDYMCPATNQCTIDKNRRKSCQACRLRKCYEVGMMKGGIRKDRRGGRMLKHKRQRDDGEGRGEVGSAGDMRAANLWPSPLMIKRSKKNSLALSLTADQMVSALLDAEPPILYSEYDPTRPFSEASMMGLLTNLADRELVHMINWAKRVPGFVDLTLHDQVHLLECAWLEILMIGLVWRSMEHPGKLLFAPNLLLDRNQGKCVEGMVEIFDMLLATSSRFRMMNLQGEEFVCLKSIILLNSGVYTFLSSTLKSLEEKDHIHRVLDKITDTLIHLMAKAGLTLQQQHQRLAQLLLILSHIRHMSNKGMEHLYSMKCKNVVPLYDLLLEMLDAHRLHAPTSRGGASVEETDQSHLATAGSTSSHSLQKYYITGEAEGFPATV

| SMILES | activation | Potency |
| --- | --- | --- |
| COc1cccc(O)c1 | 1.06% (inactive) | – |
| CCCCNc1c(C(=O)OCC)c(C)nc2c1cnn2CC | -1.68% [at 42.5 µM] (inactive) | – |
| O=S(=O)(O)CCCN1CCOCC1 | -0.87% (inactive) | – |
| CCCCCCCCCCCCCc1ccccc1 | -0.0232% [at 42.5 µM] (inactive) | – |
| CC1=CCC(=O)O1 | -1.44% (inactive) | – |
| CCC(=O)CC(C)CC (stereo not given) | -1.38% [at 0.349 µM] (inactive) | – |
| Cc1ccc2ccc3cccc4ccc1c2c34 | 0.512% (inactive) | – |
| O=S(O)O | -0.842% [at 19 µM] (inactive) | – |
| O=C=NCc1cccc(CN=C=O)c1 | 0.099% [at 19 µM] (inactive) | – |
| CCN(CC)CCSC(=O)C(c1ccccc1)c1ccccc1 | 0.258% [at 42.5 µM] (inactive) | – |
| CC(=O)c1ccccc1N | -0.0824% (inactive) | – |
| C=CC(=C)CC/C=C(\C)CCC=C(C)C | 1.51% [at 19 µM] (inactive) | – |
| c1ccc(Nc2cccc3ccccc23)cc1 | – | inactive |
| OCCC(O)CO (stereo not given) | 0.941% (inactive) | – |
| Cc1cc(C)c(C=O)c(C)c1 | -1.16% (inactive) | – |
| CNC(=S)NN | 10.5% (inactive) | – |
| CCCCCCCC(C)=O | -0.091% (inactive) | – |
| C/C=C/C(=O)Oc1c(CCCCCC(C)C)cc([N+](=O)[O-])cc1[N+](=O)[O-] | -15.4% (inactive) | – |

| SMILES | activation | Potency |
| --- | --- | --- |
| CCc1cccc(CC)c1N(COC)C(=O)CS(=O)(=O)O | -3.66% (inactive) | – |
| C/C=C/C(=O)C1=C(C)CCCC1(C)C | -2.31% (inactive) | – |
| CCN(CC)c1cccc(C)c1 | 0.273% (inactive) | – |
| CC(C)=C1CC[C@@H](C)CC1=O | -1.79% (inactive) | – |
| CN(Cc1cc(Br)cc(Br)c1N)C1CCCCC1 | -0.0111% [at 42.5 µM] (inactive) | – |
| C(=C/c1ccccc1)/c1ccccc1 | 2% (inactive) | – |
| CCCCCCCC/C=C\CCCCCCCC(=O)N(C)CC(=O)O | -1.53% (inactive) | – |
| CC=O | -15.2% (inactive) | – |
| CCCCCCCCCCCCCC[n+]1ccccc1 | -15.8% (inactive) | – |
| Cc1cc(=O)[nH]c(=O)[nH]1 | -1.82% (inactive) | – |
| CCCCCCCC/C=C\CCCCCCCC(=O)OCCOC(=O)CCCCCCC/C=C\CCCCCCCC | 1.24% (inactive) | – |
| CSc1ccc2c(c1)N(CCC1CCCCN1C)c1ccccc1S2 (stereo not given) | – | inactive |
| Cn1cnc2ncnc(N)c21 | -2.35% [at 42.5 µM] (inactive) | – |
| COc1ccc(C#N)cc1 | -1.71% (inactive) | – |
| CCc1cccc(C)c1 | -0.3% (inactive) | – |
| CC(C)=CC1CC(C)CCO1 (stereo not given) | -3.3% (inactive) | – |
| CCCCCCCCCCCCCOP(=O)(O)O | -1.24% (inactive) | – |
| O=C1OC(=O)c2ccc3c4c(ccc1c24)C(=O)OC3=O | -1.82% (inactive) | – |

System: not listed separately
Assay: qHTS assay to identify small molecule agonists or antagonists of the thyroid stimulating hormone receptor (TSHR) signaling pathway - wild type cell line counter screen (AID 1259384)
Settings: HEK293 wild type, cAMP HTRF counter-screen, hits give high values; series mostly up to 92.4 µM; cAMP activity change: at the top concentration
Method in brief: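 Wild-type Hek293 cells, 800/well, 18 h at 37C, then compound with Ro20-1724 for 30 min RT. cAMP by HTRF (cAMP-d2/anti-cAMP cryptate), 1 h RT, fluorescence read. 15 concentrations, triplicates.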

| SMILES | cAMP activity change | outcome |
| --- | --- | --- |
| CCCCNc1c(C(=O)OCC)c(C)nc2c1cnn2CC | 3.95% [at 42.5 µM] (inactive) | – |
| O=S(=O)(O)CCCN1CCOCC1 | 0.434% (inactive) | – |
| CCCCCCCCCCCCCc1ccccc1 | 3.03% [at 42.5 µM] (inactive) | – |
| CC1=CCC(=O)O1 | 2.49% (inactive) | – |
| CCC(=O)CC(C)CC (stereo not given) | -1.63% [at 0.349 µM] (inactive) | – |
| Cc1ccc2ccc3cccc4ccc1c2c34 | -2.33% (inactive) | – |
| O=S(O)O | -1.65% [at 18.9 µM] (inactive) | – |
| O=C=NCc1cccc(CN=C=O)c1 | -0.613% [at 18.9 µM] (inactive) | – |
| CCN(CC)CCSC(=O)C(c1ccccc1)c1ccccc1 | 3.75% [at 42.5 µM] (inactive) | – |
| CC(=O)c1ccccc1N | -3.99% (inactive) | – |
| C=CC(=C)CC/C=C(\C)CCC=C(C)C | 3.85% [at 18.9 µM] (inactive) | – |
| c1ccc(Nc2cccc3ccccc23)cc1 | – | inactive |
| OCCC(O)CO (stereo not given) | -2.31% (inactive) | – |
| Cc1cc(C)c(C=O)c(C)c1 | -0.21% (inactive) | – |
| CNC(=S)NN | -0.54% (inactive) | – |
| CCCCCCCC(C)=O | 2.6% (inactive) | – |
| C/C=C/C(=O)Oc1c(CCCCCC(C)C)cc([N+](=O)[O-])cc1[N+](=O)[O-] | 1.77% (inactive) | – |
| CCc1cccc(CC)c1N(COC)C(=O)CS(=O)(=O)O | -2.23% (inactive) | – |

| SMILES | cAMP activity change | outcome |
| --- | --- | --- |
| C/C=C/C(=O)C1=C(C)CCCC1(C)C | 10.5% (inactive) | – |
| CCN(CC)c1cccc(C)c1 | -6.15% (inactive) | – |
| CC(C)=C1CC[C@@H](C)CC1=O | -0.325% (inactive) | – |
| CN(Cc1cc(Br)cc(Br)c1N)C1CCCCC1 | -0.511% [at 42.5 µM] (inactive) | – |
| C(=C/c1ccccc1)/c1ccccc1 | -3.16% (inactive) | – |
| CCCCCCCC/C=C\CCCCCCCC(=O)N(C)CC(=O)O | -11.1% (inactive) | – |
| CC=O | 2.02% (inactive) | – |
| CCCCCCCCCCCCCC[n+]1ccccc1 | 0.733% (inactive) | – |
| Cc1cc(=O)[nH]c(=O)[nH]1 | 2.37% (inactive) | – |
| CCCCCCCC/C=C\CCCCCCCC(=O)OCCOC(=O)CCCCCCC/C=C\CCCCCCCC | 5.75% (inactive) | – |
| CSc1ccc2c(c1)N(CCC1CCCCN1C)c1ccccc1S2 (stereo not given) | – | inactive |
| Cn1cnc2ncnc(N)c21 | -0.963% [at 42.5 µM] (inactive) | – |
| COc1ccc(C#N)cc1 | 0.268% (inactive) | – |
| CCc1cccc(C)c1 | 4.04% (inactive) | – |
| CC(C)=CC1CC(C)CCO1 (stereo not given) | -0.161% (inactive) | – |
| CCCCCCCCCCCCCOP(=O)(O)O | 2.47% (inactive) | – |
| O=C1OC(=O)c2ccc3c4c(ccc1c24)C(=O)OC3=O | 1.64% (inactive) | – |
